From PubChem BioAssay (NCI)
This is part of a sample that, as a whole, favours compounds with a hit. Of some 83,000 tested, about 20% had one in any assay.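 Activity criterion: percent growth below 10, measured after cells in 96-well plates were exposed to a single compound concentration for 48 hours.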 The source made the active and inactive calls.

What follows are molecules tested on SNB-75 CNS (assay: NCI-60 one-dose screen, 48 h (100 = growth as untreated, 0 = no growth, -100 = all killed)). Conditions: 10 µM unless noted.
Protocol: Growth inhibition of the SNB-75 human tumor cell line is measured as a screen for anti-cancer activity. Cells are grown in 96 well plates and exposed to the test compound for 48 hours. Compounds are tested at a single concentration, which is 10^-5 M for most compounds. The reported endpoint is percent growth (GI% or GIPRCNT), where numbers from 0 - 100% represent growth inhibition, and numbers from -100% - 0 represent cell death. For example, a value of 40 represents 60% growth inhibition. A value of 0 means no net growth occurred over the course of the experiment. A value of -40 indicates 40% of cells at the beginning of the experiment died by the end of the experiment. A value of -100 means all cells are dead at the end of the experiment.
NCI-60 Human Tumor Cell Lines Screen was performed using the standard one-dose NCI protocol, which is described in more detail at https://dtp.cancer.gov/discovery_development/nci-60/default.htm.
Compounds with GIPRCNT values below 10 were considered active. Activity score was based on GIPRCNT using the following formula: […]
Score is 0 for GIPRCNT values of 100 or above, 50 for GIPRCNT values of 0, and 100 for GIPRCNT values of -100.

| SMILES | growth |
| --- | --- |
| CCN(CC)c1ccc(/C=C2/NC(=O)NC2=O)cc1 | 59.1% (inactive) |
| CC(C)[C@@]12C[C@@H](OC(=O)C3CO3)[C@@](C)(O1)[C@@H]1CC[C@@H](C)[C@H]1[C@@H]2OC(=O)/C=C/c1ccccc1 (stereo not given in full) | 80.5% (inactive) |
| CCn1c(Cc2ccccc2Nc2c(Cl)cccc2Cl)nnc1SCC(=O)Nc1ccccc1C(F)(F)F | 92.9% (inactive) |
| CCCCc1nc(Cl)c(C2CC(c3ccc(S(N)(=O)=O)cc3)=NN2c2ccc(C#N)cc2)[nH]1 (stereo not given) | 87.5% (inactive) |
| Fc1ccc(-c2nc(-c3ccc(-c4nc5ccc(F)cc5[nH]4)cc3)no2)cc1 | 57.6% (inactive) |
| O=C1OCC2=C1C(c1ccccc1)c1cc3c(cc1N2CCO)CCC3 (stereo not given) | 64.4% (inactive) |
| O=C(O)c1cc2cc(OCc3ccccc3)ccc2[nH]1 | 87.8% (inactive) |
| COC(=O)OC1C(O[C@H]2C[C@H]3[C@@H]4CC=C5C[C@@H](O)CC[C@]5(C)[C@H]4CC[C@]3(C)[C@H]2[C@H](C)C(=O)CCC(C)C)OCC(O)C1OC1OCC(O)C(O)C1OC(=O)c1ccc(OC)cc1 (stereo not given in full) | 0.635% (active) |
| CC1=CC(=O)OC1C/C=C(\C)CCC1[C@@]2(C)CCC[C@@](C)(C(=O)O)C2CC[C@@]1(C)O (stereo not given in full) | 74% (inactive) |
| CC(C)(C)OC(=O)N1CCCN(CCNc2nccc(-c3c(-c4cccc(O)c4)nc4sccn34)n2)S1(=O)=O | 84% (inactive) |
| COc1ccc2nc3ccccc3c(NCc3ccc(Cl)cc3)c2c1 | 57.6% (inactive) |
| COc1ncnc2[nH]cc(CN3CCN(c4ccc(F)cc4)CC3)c12 | 100% (inactive) |
| ClC1=NC(Cl)C(Cl)=N/C1=N\c1ncn[nH]1 (stereo not given) | 68.9% (inactive) |
| CC(=O)OC[C@H]1O[C@@H](n2c(=O)cc(N)[nH]c2=O)C(OC(C)=O)[C@@H]1OC(C)=O (stereo not given in full) | 75.9% (inactive) |
| COc1ccccc1CNCCCN1C(=O)c2ccc3c4c(ccc(c24)C1=O)C(=O)N(CCCCNCCCN)C3=O | 53.9% (inactive) |
| O=C(c1ccccc1)C(CCc1ccccn1)CCc1ccccn1 | 106% (inactive) |
| CN(C)N1C(=O)c2c(Cl)c(Cl)c(Cl)c(Cl)c2C1=O | 92.7% (inactive) |
| CC(C)CCC(=O)[C@@H](C)[C@H]1[C@@H](OC2OCC(O)C(O)C2NS(C)(=O)=O)C[C@H]2[C@@H]3CC=C4C[C@@H](O)CC[C@]4(C)[C@H]3CC[C@]12C (stereo not given in full) | 22.2% (inactive) |
| CN1C(=O)NC(Cc2c[nH]c3c(Cl)cccc23)C1=O (stereo not given) | 103% (inactive) |
| CCOC(=O)C#Cc1c(C(=O)OCC)nnn1[C@@H]1O[C@H](COC(C)=O)[C@@H](OC(C)=O)[C@H]1OC(C)=O | 95.5% (inactive) |

| SMILES | growth |
| --- | --- |
| O=C1Nc2ccccc2/C1=C\c1nc(C2CCN(S(=O)(=O)c3ccc(F)cc3)CC2)n2ccccc12 | -10.4% (active) |
| COc1nccc2c(Sc3ccccc3)nc(N)nc12 | 84.5% (inactive) |
| CC1=C(O)C(=O)CC1 | 97.9% (inactive) |
| CC[C@H](C)[C@H](N)C(=O)O | 99.1% (inactive) |
| Nc1ccc(C2=NNC(=O)Cc3cc4c(cc32)OCCO4)cc1Cl | -1.14% (active) |
| CN1C(=O)N(C)C2C1NN=c1s/c(=C\c3ccsc3)c(=O)n12 (stereo not given) | -7.65% (active) |
| O=[N+]([O-])c1ccc(Sc2nc(Cl)nc(NC3CCCC3)n2)cc1 | -100% [100 µM] (active) |
| C=C1C(=O)O[C@H]2[C@H]1CC/C(COC(=O)NCc1cccc(OC)c1)=C\CC[C@@]1(C)O[C@@H]21 | 71.1% (inactive) |
| CCCCCCCCCCCCCC | 72.4% (inactive) |
| COc1ccc([C@H]2c3[nH]c4ccccc4c3C[C@H]3C(=O)N(CCCCCCC(=O)NO)CC(=O)N23)cc1 | -0.662% (active) |
| COc1cc(NCCC2CCCCN2)c2ncccc2c1OC (stereo not given) | 156% (inactive) |
| CN(C)c1nc(-c2cccs2)n2nc(-c3ccco3)cc2n1 | 86.5% (inactive) |
| COc1cc(OC)cc(-c2ccc(-c3ccc(C(=N)N)s3)s2)c1 | -91.5% (active) |
| CCn1c(=O)c(C(=O)NCCCO)c(O)c2ccccc21 | 96.8% (inactive) |
| COc1ccc(C(=O)C(CN(C)C)c2ccc(OC)cc2)cc1 (stereo not given) | 64.7% (inactive) |
| Clc1ccc(-c2cnc3nonc3n2)s1 | 102% (inactive) |
| CCOC(=O)c1ccc(NC(=O)CSC(N)=O)cc1 | 149% (inactive) |
| CN1C(=O)N(C)C2C1NN=c1s/c(=C\c3ccc(C(F)(F)F)cc3)c(=O)n12 (stereo not given) | 7.43% (active) |
| O=C(CCl)N1c2ccccc2Oc2ccc3ccccc3c21 | 22.1% (inactive) |
| Cc1ccccc1Nc1n[nH]c(Cc2ccccc2)n1 | 93.9% (inactive) |
